Here are results for 31 sequences from PMC12820563, “FoxP3 forms a head-to-head dimer in vivo and stabilizes its multimerization on adjacent microsatellites”.

The full ranking holds about 16,000 sequences; the median of “rpm ratio (pull-down/input)” is about 0.5, and the highest 2% start at about 5.5. Shown is part of a subset that was picked to be rich in the highest values.

This assay deals with T1, MBP-FoxP3dN (Mus musculus, UniProt Q99JB6 188-423).
T1 sequence: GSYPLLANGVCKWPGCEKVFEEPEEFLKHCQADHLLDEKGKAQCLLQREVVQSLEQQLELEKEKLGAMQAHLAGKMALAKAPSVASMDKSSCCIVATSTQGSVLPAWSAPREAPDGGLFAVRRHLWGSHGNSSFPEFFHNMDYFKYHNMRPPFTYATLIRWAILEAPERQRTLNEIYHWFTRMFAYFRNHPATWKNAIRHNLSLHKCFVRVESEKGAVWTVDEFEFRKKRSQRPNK
Kind of assay: PD-seq (MBP pull-down with sequencing); 20 mM Tris-HCl pH 7.5, 100 mM NaCl, 1.5 mM MgCl2, 0.4 uM protein, 0.1 uM dsDNA library, 30 min, room temperature, amylose pull-down; high values mean tight binding. The conditions noted are these: protein: recombinant; tags: His6-MBP; chain copies: 2; dsDNA, one strand shown. The procedure, abridged:
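A degenerate double-stranded DNA library, filled in with Klenow, was added at 0.1 µM to 0.4 µM His6-MBP-tagged mouse FoxP3 or FoxP1 fragment lacking the N-terminus, expressed in E. coli. Incubation lasted 30 min at room temperature in Tris pH 7.5 buffer with NaCl and MgCl2, after which complexes were collected on amylose resin, washed three times, digested with proteinase K to free the DNA, barcoded by PCR and sequenced by Illumina. Binding is the pooled-replicate reads-per-million enrichment of pull-down over input.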
Regarding “GATGATTGTTCTCCCAGCTGATGAATTTATTCTGTCGAGTAAACAAATTTTCCTAATCTTTCTGTTCAAGCGCCATCTAC”, the binding signal is 0.533 RPM ratio (pull-down/input). Under “GATGATTGTTCTCCCAGCTGATGAATTAGTAAACTCGAGTAAACAAATTTTCCTAATCTTTCTGTTCAAGCGCCATCTAC” stands 1.08 RPM ratio (pull-down/input); under “GATGATTGTTCTCCCAGCTGATGAATTTGCATTTTCGAGTAAACAAATTTTCCTAATCTTTCTGTTCAAGCGCCATCTAC”, 5.38 RPM ratio (pull-down/input); under “GATGATTGTTCTCCCAGCTGATGAATTTGTTGTCTCGAGTAAACAAATTTTCCTAATCTTTCTGTTCAAGCGCCATCTAC”, 7.77 RPM ratio (pull-down/input). Next, “GATGATTGTTCTCCCAGCTGATGAATTCGCCTCCTCGAGTAAACAAATTTTCCTAATCTTTCTGTTCAAGCGCCATCTAC”: 2.15 RPM ratio (pull-down/input); “GATGATTGTTCTCCCAGCTGATGAATTATGCCTGTCGAGTAAACAAATTTTCCTAATCTTTCTGTTCAAGCGCCATCTAC”: 5.87 RPM ratio (pull-down/input). Under “GATGATTGTTCTCCCAGCTGATGAATTTATCCGTTCGAGTAAACAAATTTTCCTAATCTTTCTGTTCAAGCGCCATCTAC” stands 0.58 RPM ratio (pull-down/input).

Turning to “GATGATTGTTCTCCCAGCTGATGAATTGTTTATATCGAGTAAACAAATTTTCCTAATCTTTCTGTTCAAGCGCCATCTAC”, the binding signal was 5.7 RPM ratio (pull-down/input). Turning to “GATGATTGTTCTCCCAGCTGATGAATTTGTATCATCGAGTAAACAAATTTTCCTAATCTTTCTGTTCAAGCGCCATCTAC”, the binding signal was 5.48 RPM ratio (pull-down/input).

For the sequence “GATGATTGTTCTCCCAGCTGATGAATTTTCTTGCTCGAGTAAACAAATTTTCCTAATCTTTCTGTTCAAGCGCCATCTAC”, the binding signal was 0.298 RPM ratio (pull-down/input).

Consider “GATGATTGTTCTCCCAGCTGATGAATTAACAGCCTCGAGTAAACAAATTTTCCTAATCTTTCTGTTCAAGCGCCATCTAC”, for which the binding signal is 0.491 RPM ratio (pull-down/input). Next, “GATGATTGTTCTCCCAGCTGATGAATTTTTTACGTCGAGTAAACAAATTTTCCTAATCTTTCTGTTCAAGCGCCATCTAC”: 0.246 RPM ratio (pull-down/input); “GATGATTGTTCTCCCAGCTGATGAATTAATTTATTCGAGTAAACAAATTTTCCTAATCTTTCTGTTCAAGCGCCATCTAC”: 2.61 RPM ratio (pull-down/input); “GATGATTGTTCTCCCAGCTGATGAATTATTCGCCTCGAGTAAACAAATTTTCCTAATCTTTCTGTTCAAGCGCCATCTAC”: 0.568 RPM ratio (pull-down/input). For “GATGATTGTTCTCCCAGCTGATGAATTCTGTGCCTCGAGTAAACAAATTTTCCTAATCTTTCTGTTCAAGCGCCATCTAC”, the binding signal was 1.19 RPM ratio (pull-down/input). For “GATGATTGTTCTCCCAGCTGATGAATTGGGGACGTCGAGTAAACAAATTTTCCTAATCTTTCTGTTCAAGCGCCATCTAC”, the binding signal was 0.307 RPM ratio (pull-down/input). Consider “GATGATTGTTCTCCCAGCTGATGAATTATATCTGTCGAGTAAACAAATTTTCCTAATCTTTCTGTTCAAGCGCCATCTAC”, for which the binding signal is 0.544 RPM ratio (pull-down/input). Next, “GATGATTGTTCTCCCAGCTGATGAATTCATAGGCTCGAGTAAACAAATTTTCCTAATCTTTCTGTTCAAGCGCCATCTAC”: 0.321 RPM ratio (pull-down/input); “GATGATTGTTCTCCCAGCTGATGAATTACGCGCATCGAGTAAACAAATTTTCCTAATCTTTCTGTTCAAGCGCCATCTAC”: 1.54 RPM ratio (pull-down/input). For the sequence “GATGATTGTTCTCCCAGCTGATGAATTGGTGAATTCGAGTAAACAAATTTTCCTAATCTTTCTGTTCAAGCGCCATCTAC”, the binding signal is 0.867 RPM ratio (pull-down/input). Next, “GATGATTGTTCTCCCAGCTGATGAATTTGACGTATCGAGTAAACAAATTTTCCTAATCTTTCTGTTCAAGCGCCATCTAC”: 1.27 RPM ratio (pull-down/input); “GATGATTGTTCTCCCAGCTGATGAATTCTGCAACTCGAGTAAACAAATTTTCCTAATCTTTCTGTTCAAGCGCCATCTAC”: 5.96 RPM ratio (pull-down/input). Next, “GATGATTGTTCTCCCAGCTGATGAATTGTGCGTTTCGAGTAAACAAATTTTCCTAATCTTTCTGTTCAAGCGCCATCTAC”: 5.5 RPM ratio (pull-down/input). With “GATGATTGTTCTCCCAGCTGATGAATTGCTTTGCTCGAGTAAACAAATTTTCCTAATCTTTCTGTTCAAGCGCCATCTAC”, the binding signal is 1.22 RPM ratio (pull-down/input). With “GATGATTGTTCTCCCAGCTGATGAATTAGTAGGGTCGAGTAAACAAATTTTCCTAATCTTTCTGTTCAAGCGCCATCTAC”, the binding signal was 1.4 RPM ratio (pull-down/input). Take “GATGATTGTTCTCCCAGCTGATGAATTAGTTCTCTCGAGTAAACAAATTTTCCTAATCTTTCTGTTCAAGCGCCATCTAC”: the binding signal was 0.491 RPM ratio (pull-down/input). Under “GATGATTGTTCTCCCAGCTGATGAATTGCGTGTGTCGAGTAAACAAATTTTCCTAATCTTTCTGTTCAAGCGCCATCTAC” stands 2.22 RPM ratio (pull-down/input). Under “GATGATTGTTCTCCCAGCTGATGAATTATGCGCCTCGAGTAAACAAATTTTCCTAATCTTTCTGTTCAAGCGCCATCTAC” stands 2.82 RPM ratio (pull-down/input); under “GATGATTGTTCTCCCAGCTGATGAATTATGGAAATCGAGTAAACAAATTTTCCTAATCTTTCTGTTCAAGCGCCATCTAC”, 0.4 RPM ratio (pull-down/input); under “GATGATTGTTCTCCCAGCTGATGAATTATCCTGCTCGAGTAAACAAATTTTCCTAATCTTTCTGTTCAAGCGCCATCTAC”, 0.234 RPM ratio (pull-down/input). Next, “GATGATTGTTCTCCCAGCTGATGAATTTTTGTGCTCGAGTAAACAAATTTTCCTAATCTTTCTGTTCAAGCGCCATCTAC”: 0.442 RPM ratio (pull-down/input).
